Test results: PubChem BioAssay (Tox21)
Results filed as inconclusive are left out. Entries that show only a call come without a potency. Calls of active or inactive are those of the source. Calls follow the shape of the full dose curve.

target: Beta-2 adrenergic receptor (Homo sapiens) (UniProt P07550); assay: Adrenergic beta2 receptor (ADRB2) small molecule antagonists, cell-based qHTS assay (AID 1963592); conditions: CHO-ADRB2 cells, isoproterenol-stimulated cAMP HTRF ratio, 0.5 h; series mostly up to 92.4 µM; also: nearly all actives have a fitted effect of over 50% in size
Sequence (P07550 whole entry, looked up): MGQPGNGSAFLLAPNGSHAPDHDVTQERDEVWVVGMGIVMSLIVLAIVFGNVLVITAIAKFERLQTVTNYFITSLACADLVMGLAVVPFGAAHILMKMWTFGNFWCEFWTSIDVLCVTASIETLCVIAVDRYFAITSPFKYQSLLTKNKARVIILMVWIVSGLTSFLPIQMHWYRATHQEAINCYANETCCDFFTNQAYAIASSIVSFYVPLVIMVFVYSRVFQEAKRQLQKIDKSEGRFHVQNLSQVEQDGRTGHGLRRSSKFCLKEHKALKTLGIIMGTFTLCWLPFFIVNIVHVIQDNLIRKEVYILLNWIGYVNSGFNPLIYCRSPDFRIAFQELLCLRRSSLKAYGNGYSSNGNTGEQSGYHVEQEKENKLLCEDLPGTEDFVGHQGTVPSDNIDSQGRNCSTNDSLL
Excerpt: U.S. Tox21 Program National Center for Advancing Translational Sciences [NCATS] Division of Preclinical Innovation [DPI] U.S. Environmental Protection Agency [EPA] National Institutes of Environmental Health Sciences [NIEHS] National Toxicology Program [NTP] U.S. Food and Drug Administration [FDA] Tox21 Assay Overview: Beta adrenergic receptors (Beta-ARs) belong to the G-protein coupled receptor (GPCR) superfamily, includes three subtypes - beta1, beta2, and beta3. Beta1-AR is the predominant receptor subtype expressed in the heart, and beta2-AR is expressed in the kidney, lung, blood vessel and in the heart, and beta3 is found in the adipocytes. Beta1 and 2 ARs couple to Gs protein and elevate cyclic adenosine mono phosphate (cAMP), which activates protein kinase A and leads to the downstream signaling responsible for the physiological actions. Beta-AR agonists or antagonists are the most prescribed therapeutic agents for heart failure and asthma, and these were one of the first target receptors for the rational drug design. Tox21 10K compound library was screened using the cAMP-Gs dynamic assay (Cisbio Bioassays, Shelton, CT) to identify agonists/antagonists of the Gs-coupled human adrenergic, beta2 receptor (ADRB2) in the CHO-ADRB2 cell line (Codex BioSolutions, Inc. Gaithersburg, MD), which stably over-expresses ADRB2. The principle of cAMP-Gs dynamic assay is based on HTRF technology, which facilitates the fluorescence resonance energy transfer (FRET) between donor Europium cryptate and acceptor d2-labeled cAMP. The cAMP generated within cells competes with the red acceptor, d2-labled cAMP, for binding to the monoclonal anti-cAMP-cryptate (Europium donor). An increase in intracellular cAMP leads to the disruption of FRET signal, and the signal is inversely proportional to the cAMP concentration. Propranolol HCl (Sigma-Aldrich, St. Louis, MO) was used as a positive control in the screening.
Tox21 Assay Protocol Summary: CHO-ADRB2 cells were dispensed at 1,000/well in 4uL assay medium into white/solid 1536-well plates (Greiner Bio-One North America Inc., Monroe, NC) using a Multidrop Combi dispenser (ThermoFisher Scientific, Waltham, MA). The assay plates were incubated at 37C and 5% CO2 for an overnight (18-20hr). Then positive control and test compounds dissolved in DMSO were transferred to the assay plates at 23nL using a Pintool station (Wako, San Diego, CA). Following the compound and positive control transfer, 1uL agonist-stimulation mix containing 1nM Isoproterenol HCl, 100uM IBMX and 25uM Ro-20-1724 was added to each well of the assay plates using BioRAPTR Flying Reagent Dispenser (FRD, Beckman Coulter, Brea, CA). The assay plates were incubated at room temperature for 0.5hr. Then 2.5ul each d2-labled cAMP and anti-cAMP-cryptate solutions were added separately to each well of the assay plates using an FRD and the assay plates were incubated at room temperature for 1hr. The fluorescence signal was measured at two different wavelengths (665nm and 615nm) using an Envision plate reader (Perkin Elmer, Shelton, CT). Data were expressed as the ratio of 665 nm/615 nm.

Question: How did the Potency turn out when `CC12CC3CC(C)(C1)CC(N)(C3)C2` was run?
Answer: inactive

Question: How did the Potency turn out when `OCCN1CCNCC1` was run?
Answer: inactive

Question: `COc1ccc2nc(N)sc2c1` was tested. Which Potency did it give?
Answer: inactive

Question: How did the Potency turn out when `CCCCCC(=O)CC` was run?
Answer: inactive

Question: For `C/C=C/c1ccc(OC)c(OC)c1`, which Potency is on record?
Answer: inactive

Question: For `OCCCC1CCCCC1`, which Potency is on record?
Answer: inactive

Question: Which Potency does the source give for `COC(=O)Cc1cccc2ccccc12` here?
Answer: inactive

Question: Which Potency does the source give for `CC1CCC(C(C)(C)O)CC1` (stereo not given) here?
Answer: inactive

Question: How did the Potency turn out when `CC(COCCO)OCCO` (stereo not given) was run?
Answer: inactive

Question: `CSc1ccc(C(=O)c2[nH]c(=O)[nH]c2C)cc1` was tested. Which Potency did it give?
Answer: inactive

Question: Which Potency does the source give for `Cc1ccccc1C` here?
Answer: inactive

Question: With `O=c1[nH][nH]c(=O)c2cc([N+](=O)[O-])ccc12` as the molecule, how does the Potency read?
Answer: inactive

Question: With `CCN(CC)CCNC(=O)c1ccc(NC(C)=O)cc1` as the molecule, how does the Potency read?
Answer: inactive

Question: For `C/C(Cl)=C/CCl`, which Potency is on record?
Answer: inactive

Question: `CC(=O)O[C@H]1C[C@@H]2CC[C@@]1(C)C2(C)C` was tested. Which Potency did it give?
Answer: inactive

Question: With `CCC/C=C/CO` as the molecule, how does the Potency read?
Answer: inactive

Question: Which Potency does the source give for `O=C(O)c1ccco1` here?
Answer: inactive

Question: Which Potency does the source give for `C=CC(=O)OCCOC(=O)C=C` here?
Answer: inactive

Question: `CCOC(=O)CCC(C)=O` was tested. Which Potency did it give?
Answer: inactive

Question: `O=C(O)[C@H](O)[C@@H](O)[C@H](O[C@@H]1O[C@H](CO)[C@H](O)[C@H](O)[C@H]1O)[C@H](O)CO` was tested. Which Potency did it give?
Answer: inactive

Question: `CCCCOC(O)CC` (stereo not given) was tested. Which Potency did it give?
Answer: inactive

Question: Which Potency does the source give for `COc1nc(C)nc(NC(=O)NS(=O)(=O)c2ccccc2OCCCl)n1` here?
Answer: inactive

Question: For `C(=C\c1ccccc1)/c1ccccc1`, which Potency is on record?
Answer: inactive

Question: How did the activity change, negative = inhibition turn out when `C=CCCCCCCCCCCCCCCCC` was run?
Answer: -9.53% [at 8.39 µM] (inactive)

Question: Which Potency does the source give for `c1ccc(SCCSc2ccccc2)cc1` here?
Answer: inactive

Question: How did the Potency turn out when `C=CC(C)(O)CC/C=C(\C)CC` (stereo not given) was run?
Answer: inactive

Question: How did the Potency turn out when `CCOC(=O)CC(C)=O` was run?
Answer: inactive

Question: For `O=S(=O)(O)c1ccccc1`, which Potency is on record?
Answer: inactive

Question: With `Cc1ccc(C(C)(C)O)cc1` as the molecule, how does the Potency read?
Answer: inactive

Question: Which Potency does the source give for `CCCOCCOCCOCCO` here?
Answer: inactive

Question: `COc1ccc(C(=O)c2cccc(O)c2)c(OC)c1` was tested. Which Potency did it give?
Answer: inactive

Question: `CC(C)(C)c1ccc(S)cc1` was tested. Which Potency did it give?
Answer: inactive

Question: How did the Potency turn out when `NCC1(Cc2noc(=O)[nH]2)CCCCC1` was run?
Answer: inactive

Question: How did the Potency turn out when `CCCC(C)C(O)CC` (stereo not given) was run?
Answer: inactive

Question: How did the Potency turn out when `NS(=O)(=O)c1ccc(NC(=O)CCC(=O)O)cc1` was run?
Answer: inactive

Question: For `COc1cc(C=O)ccc1OC(=O)C(C)C`, which Potency is on record?
Answer: inactive

Question: `Cc1cc(C)c(C)c(O)c1` was tested. Which Potency did it give?
Answer: inactive

Question: With `CCC(C)(C)C` as the molecule, how does the Potency read?
Answer: inactive

Question: Which Potency does the source give for `CN/C(=C\[N+](=O)[O-])NCCSCc1ccc(CN(C)C)o1` here?
Answer: inactive

Question: For `CCCCCCCC/C=C\CCCCCCCC(=O)OCCCC`, which activity change, negative = inhibition is on record?
Answer: -2.11% [at 19 µM] (inactive)
